Assay [1] is described as follows: qHTS assay to identify aromatase inhibitors - cell viability counter screen (AID 743084).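 Further: cells stimulated with testosterone during compound exposure; nearly all actives have a fitted effect of over 55% in size.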
The nature of assay [2]: qHTS assay to identify small molecule that activate the aryl hydrocarbon receptor (AhR) signaling pathway - cell viability counter screen (AID 743086).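 Further: HepG2 liver cells carrying the AhR DRE luciferase reporter; series mostly up to about 70 µM; nearly all actives have a fitted effect of over 45% in size.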 The essentials: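 HepG2-AhR-luc (HG2L7.5c1) cells, 4000/well, were preincubated 5 h at 37C, exposed to compound in qHTS format for 24 hr at 37C, then given CellTiter-Fluor for 30 min; viability was read as fluorescence in the reporter wells.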
For orientation: Quantitative high-throughput screening tests each substance at several concentrations.

In assay [3] the target is Peroxisome proliferator-activated receptor gamma (Homo sapiens) (UniProt P37231). The experiment in a line: qHTS assay to identify small molecule agonists of the peroxisome proliferator-activated receptor gamma (PPARg) signaling pathway (AID 743094; active means well fitted activation curve with a large enough effect in the signal ratio in the repeat runs, not every such curve was filed as active; the % refers to the signal ratio). The essentials: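 Stably transfected HEK293H cells (GeneBLAzer PPARg UAS-bla) were incubated with test substances for 17 h at 37C after a 5 h pre-incubation; beta-lactamase activity was then detected by FRET substrate fluorescence.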

A short description of assay [4]: qHTS assay to identify small molecule antagonists of the peroxisome proliferator-activated receptor gamma (PPARg) signaling pathway - cell viability counter screen (AID 743194). Further: nearly all actives have a fitted effect of over 55% in size. Further: potency means the concentration at half of the fitted maximal effect. In outline: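 PPARg-UAS-bla HEK293H cells were plated, rested 5 h at 37 C, then treated with compounds plus rosiglitazone (50 nM final) for 17 h at 37 C; viability was then read by CellTiter-Glo luminescence after 30 min at room temperature.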

Assay [5] is described as follows: qHTS assay for small molecule agonists of the antioxidant response element (ARE) signaling pathway (AID 743202; active means well fitted activation curve with a large enough effect in the signal ratio in the repeat runs, not every such curve was filed as active; the % refers to the signal ratio; further: potency means the concentration at half of the fitted maximal effect). In outline: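 Compounds delivered in DMSO to ARE-bla HepG2 cells (2,000 cells/well, pre-incubated 5 h) and left 16 h at 37 C. LiveBLAzer B/G FRET substrate then added for 2 h at RT before fluorescence reading.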
A short description of assay [6]: qHTS assay for small molecule agonists of the antioxidant response element (ARE) signaling pathway - cell viability counter screen (AID 743203; calls by dose curve; further: nearly all actives have a fitted effect of over 55% in size; further: potency means the concentration at half of the fitted maximal effect). The essentials: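 Cells (ARE-bla HepG2, 2,000/well) receive DMSO-dissolved compounds after a 5 hrs rest. Plates incubate 16 hrs at 37C/5% CO2. CellTiter-Glo luminescence is then recorded after 30 min at room temperature.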

A short description of assay [7]: qHTS assay for small molecule activators of the heat shock response signaling pathway - cell viability counter screen (AID 743209). Further: nearly all actives have a fitted effect of over 50% in size. The essentials: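 Quantitative HTS format, Tox21 10K library. HeLa cells carrying an HSE-driven beta-lactamase reporter were treated 5 h at 37 C, then assessed for viability by CellTiter-Glo luminescence.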
The nature of assay [8]: qHTS assay for small molecule activators of the heat shock response signaling pathway (AID 743210; active means well fitted activation curve with a large enough effect in the signal ratio in the repeat runs, with a control signal flat, not every such curve was filed as active; the % refers to the signal ratio; further: series mostly up to about 63 µM). The essentials: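 Reporter gene assay: HeLa cells stably bearing an HSE-bla construct, compound treatment 5 h at 37 C, LiveBLAzer substrate 2.5 h at RT, fluorescence intensity.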
In assay [9] the target is Peroxisome proliferator-activated receptor delta (Homo sapiens) (UniProt Q03181). The experiment in a line: qHTS assay to identify small molecule agonists of the peroxisome proliferator-activated receptor delta (PPARd) signaling pathway (AID 743212; calls by dose curve). The essentials: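 A PPARd-bla HEK293H line with beta-lactamase under an Upstream Activator Sequence is treated with compounds at 37 C. Substrate loading for 2 h at room temperature precedes the fluorescence measurement.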

Assay [10] in a line: qHTS assay to identify small molecule agonists of the farnesoid-X-receptor (FXR) signaling pathway - cell viability counter screen (AID 743218). Further: nearly all actives have a fitted effect of over 45% in size. The essentials:
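In GeneBLAzer FXR-UAS-bla HEK 293T cells, compounds act for 16 h at 37 C. Cell viability is then scored in the reporter wells by CellTiter-Glo, 30 min at RT, luminescence.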

The nature of assay [11]: qHTS assay to identify small molecule antagonists of the farnesoid-X-receptor (FXR) signaling pathway - cell viability counter screen (AID 743221; active means well fitted cell-killing curve with a large enough effect in the repeat runs, not every such curve was filed as active; further: nearly all actives have a fitted effect of over 50% in size; further: potency means the concentration at half of the fitted maximal effect). In outline:
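Compound effects on cell number were measured as CellTiter-Glo luminescence in HEK 293T cells expressing FXR-UAS-bla, after 16 h at 37 C with 50 uM CDCA (final).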

The target in assay [12] is Vitamin D3 receptor (Homo sapiens) (UniProt P11473). In words: qHTS assay to identify small molecule agonists of the vitamin D receptor (VDR) signaling pathway (AID 743222; calls by dose curve). The essentials: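 Agonist activity measured in VDR-bla reporter cells. Exposure 16 h, 37C, 5% CO2; detection by B/G FRET substrate, 2 h RT.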
Assay [13] has the same target. The experiment in a line: qHTS assay to identify small molecule antagonists of the vitamin D receptor (VDR) signaling pathway (AID 743223; active means well fitted inhibition curve with a large enough effect in the signal ratio in the repeat runs, not every such curve was filed as active; the % refers to the signal ratio). In outline: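 Beta-lactamase activity in VDR-bla cells is measured by FRET substrate fluorescence (2 h, room temperature) after cells spend 16 h at 37C with test compound and 3 nM final 1alpha,25-dihydroxyvitamin D3.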
Assay [14] is described as follows: qHTS assay to identify small molecule agonists of the peroxisome proliferator-activated receptor delta (PPARd) signaling pathway - cell viability counter screen (AID 743211). Further: nearly all actives have a fitted effect of over 55% in size. Further: potency means the concentration at half of the fitted maximal effect. The essentials:
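Following 5 h plating at 37 C and 5% CO2, PPARd UAS-bla HEK293H cells took up test compounds for 17 h. Viability was quantified by luminescence 30 min after CellTiter-Glo addition at room temperature.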

The nature of assay [15]: qHTS assay to identify small molecule antagonists of the peroxisome proliferator-activated receptor delta (PPARd) signaling pathway - cell viability counter screen (AID 743213). Further: nearly all actives have a fitted effect of over 50% in size. The essentials: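 PPARd-bla HEK293H cells (3000/well) got compound plus 300 nM L165041 agonist for 17 h at 37 C. Viability in the same wells came from CellTiter-Glo luminescence after 30 min at room temperature.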

Assay [16] concerns the target Peroxisome proliferator-activated receptor delta (Homo sapiens) (UniProt Q03181). The experiment in a line: qHTS assay to identify small molecule antagonists of the peroxisome proliferator-activated receptor delta (PPARd) signaling pathway (AID 743215; active means well fitted inhibition curve with a large enough effect in the signal ratio in the repeat runs, not every such curve was filed as active; the % refers to the signal ratio;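 further: cells stimulated with agonist L165041 at 300 nM final during compound exposure; series mostly up to about 62 µM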). In outline: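 Antagonist-mode beta-lactamase reporter screen: HEK293H cells with UAS-bla under PPARd control, stimulated by 300 nM L165041 (final) alongside test compound for 17 h at 37 C, then FRET fluorescence after 2 h substrate incubation.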

In assay [17] the target is Peroxisome proliferator-activated receptor gamma (Homo sapiens) (UniProt P37231). The experiment in a line: qHTS assay to identify small molecule antagonists of the peroxisome proliferator-activated receptor gamma (PPARg) signaling pathway (AID 743191; calls by dose curve; further: series mostly up to about 63 µM; nearly all actives have a fitted effect of over 30% in size). The essentials:
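GeneBLAzer PPARg UAS-bla HEK293H cells carrying a UAS-driven beta-lactamase reporter were plated at 3000 cells/well, preincubated 5 h at 37C, then given compound for 17 h at 37C; LiveBLAzer B/G FRET substrate was read after 1 h at room temperature.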

The target in assay [18] is Bile acid receptor (Homo sapiens) (UniProt Q96RI1). The experiment in a line: qHTS assay to identify small molecule antagonists of the farnesoid-X-receptor (FXR) signaling pathway (AID 743217; active means well fitted inhibition curve with a large enough effect in the signal ratio in the repeat runs, not every such curve was filed as active; the % refers to the signal ratio). The essentials:
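Beta-lactamase reporter under UAS control in HEK 293T cells; compound exposure 16 h at 37 °C in the presence of chenodeoxycholic acid (50 uM final); signal from B/G FRET substrate after 2 h at room temperature.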

The target is the same in assay [19]. In words: qHTS assay to identify small molecule agonists of the farnesoid-X-receptor (FXR) signaling pathway (AID 743220; active means well fitted activation curve with a large enough effect in the signal ratio in the repeat runs, not every such curve was filed as active; the % refers to the signal ratio). In outline:
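Beta-lactamase reporter under UAS control in GeneBLAzer FXR HEK 293T cells (5000/well) measured with LiveBLAzer FRET substrate after 2 h at room temperature. Compound exposure lasted 16 h at 37C.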

The target in assay [20] is Aryl hydrocarbon receptor (Homo sapiens) (UniProt P35869). In words: qHTS assay to identify small molecule that activate the aryl hydrocarbon receptor (AhR) signaling pathway (AID 743085). Further: nearly all actives have a fitted effect of over 15% in size. Further: potency means the concentration at half of the fitted maximal effect.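 On activation: HG2L7.5c1 human HepG2 liver cells with stably integrated DRE-driven firefly reporter; series mostly up to about 70 µM.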 In outline:
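Measured in HG2L7.5c1 cells: CellTiter-Fluor signal (30 min incubation, 37C) for viability, then luciferase luminescence (30 min, room temperature). Compound contact time was 24 h at 37C, following a 5 h pre-incubation.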

Molecules are shown by their SMILES. Records with an inconclusive call do not appear. Calls of active or inactive are those of the source. Unless noted, the call rests on the fitted dose curve; in most records, active means well fitted curve in the direction sought with a large enough effect in the repeat runs; inconclusive means weak or mixed curves; inactive means no such curve, though single readings can be large; an effect the other way counts as inactive or inconclusive.

Sequence of Vitamin D3 receptor (Homo sapiens) (P11473 whole entry, looked up): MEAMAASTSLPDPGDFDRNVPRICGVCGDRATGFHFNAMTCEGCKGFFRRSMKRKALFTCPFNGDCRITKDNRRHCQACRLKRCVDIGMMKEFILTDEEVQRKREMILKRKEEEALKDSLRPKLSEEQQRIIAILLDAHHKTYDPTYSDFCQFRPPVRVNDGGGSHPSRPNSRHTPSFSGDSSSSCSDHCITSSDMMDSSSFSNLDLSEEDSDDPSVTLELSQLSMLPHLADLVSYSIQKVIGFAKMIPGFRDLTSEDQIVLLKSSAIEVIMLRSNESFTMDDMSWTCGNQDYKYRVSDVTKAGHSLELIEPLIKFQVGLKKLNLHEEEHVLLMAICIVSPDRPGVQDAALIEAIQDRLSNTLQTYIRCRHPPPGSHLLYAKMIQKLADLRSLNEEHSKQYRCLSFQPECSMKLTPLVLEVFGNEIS
Sequence of Bile acid receptor (Homo sapiens) (Q96RI1 whole entry, looked up): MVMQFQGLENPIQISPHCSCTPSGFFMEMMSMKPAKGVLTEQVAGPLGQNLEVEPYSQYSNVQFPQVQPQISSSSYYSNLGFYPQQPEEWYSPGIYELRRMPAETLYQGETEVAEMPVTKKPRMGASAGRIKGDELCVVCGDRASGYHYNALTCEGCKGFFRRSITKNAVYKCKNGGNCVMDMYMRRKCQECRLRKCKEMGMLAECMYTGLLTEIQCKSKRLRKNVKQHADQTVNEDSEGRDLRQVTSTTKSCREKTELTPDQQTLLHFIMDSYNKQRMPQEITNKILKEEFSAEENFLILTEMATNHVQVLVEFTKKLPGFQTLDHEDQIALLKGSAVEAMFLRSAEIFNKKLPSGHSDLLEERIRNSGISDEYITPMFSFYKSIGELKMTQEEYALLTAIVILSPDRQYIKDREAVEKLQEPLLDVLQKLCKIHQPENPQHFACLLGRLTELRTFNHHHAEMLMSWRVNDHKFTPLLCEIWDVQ
Sequence of Peroxisome proliferator-activated receptor delta (Homo sapiens) (Q03181 whole entry, looked up): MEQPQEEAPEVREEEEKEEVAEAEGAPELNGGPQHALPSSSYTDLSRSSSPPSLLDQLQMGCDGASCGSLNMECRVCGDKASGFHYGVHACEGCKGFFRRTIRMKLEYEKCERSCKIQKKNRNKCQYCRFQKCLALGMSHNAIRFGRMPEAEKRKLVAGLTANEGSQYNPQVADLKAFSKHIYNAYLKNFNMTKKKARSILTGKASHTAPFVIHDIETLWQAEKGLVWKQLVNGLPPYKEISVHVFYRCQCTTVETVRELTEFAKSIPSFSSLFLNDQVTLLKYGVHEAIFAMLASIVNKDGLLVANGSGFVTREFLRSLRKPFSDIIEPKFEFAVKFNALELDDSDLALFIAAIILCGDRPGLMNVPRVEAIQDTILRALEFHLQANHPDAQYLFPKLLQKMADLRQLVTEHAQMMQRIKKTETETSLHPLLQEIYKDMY
Sequence of Peroxisome proliferator-activated receptor gamma (Homo sapiens) (P37231 whole entry, looked up): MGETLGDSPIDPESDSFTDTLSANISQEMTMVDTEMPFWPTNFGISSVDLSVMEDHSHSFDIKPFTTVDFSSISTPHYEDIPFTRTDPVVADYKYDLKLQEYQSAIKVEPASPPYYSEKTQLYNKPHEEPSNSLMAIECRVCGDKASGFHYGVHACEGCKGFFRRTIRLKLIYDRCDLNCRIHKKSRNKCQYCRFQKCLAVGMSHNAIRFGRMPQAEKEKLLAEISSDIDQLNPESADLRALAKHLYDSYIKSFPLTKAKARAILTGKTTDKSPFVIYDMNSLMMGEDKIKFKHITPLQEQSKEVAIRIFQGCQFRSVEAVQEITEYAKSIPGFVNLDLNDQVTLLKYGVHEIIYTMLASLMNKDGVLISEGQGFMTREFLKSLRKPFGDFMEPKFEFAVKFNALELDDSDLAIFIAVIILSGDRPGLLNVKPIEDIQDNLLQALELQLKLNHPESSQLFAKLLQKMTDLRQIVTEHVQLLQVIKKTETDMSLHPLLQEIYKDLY
Sequence of Aryl hydrocarbon receptor (Homo sapiens) (P35869 whole entry, looked up): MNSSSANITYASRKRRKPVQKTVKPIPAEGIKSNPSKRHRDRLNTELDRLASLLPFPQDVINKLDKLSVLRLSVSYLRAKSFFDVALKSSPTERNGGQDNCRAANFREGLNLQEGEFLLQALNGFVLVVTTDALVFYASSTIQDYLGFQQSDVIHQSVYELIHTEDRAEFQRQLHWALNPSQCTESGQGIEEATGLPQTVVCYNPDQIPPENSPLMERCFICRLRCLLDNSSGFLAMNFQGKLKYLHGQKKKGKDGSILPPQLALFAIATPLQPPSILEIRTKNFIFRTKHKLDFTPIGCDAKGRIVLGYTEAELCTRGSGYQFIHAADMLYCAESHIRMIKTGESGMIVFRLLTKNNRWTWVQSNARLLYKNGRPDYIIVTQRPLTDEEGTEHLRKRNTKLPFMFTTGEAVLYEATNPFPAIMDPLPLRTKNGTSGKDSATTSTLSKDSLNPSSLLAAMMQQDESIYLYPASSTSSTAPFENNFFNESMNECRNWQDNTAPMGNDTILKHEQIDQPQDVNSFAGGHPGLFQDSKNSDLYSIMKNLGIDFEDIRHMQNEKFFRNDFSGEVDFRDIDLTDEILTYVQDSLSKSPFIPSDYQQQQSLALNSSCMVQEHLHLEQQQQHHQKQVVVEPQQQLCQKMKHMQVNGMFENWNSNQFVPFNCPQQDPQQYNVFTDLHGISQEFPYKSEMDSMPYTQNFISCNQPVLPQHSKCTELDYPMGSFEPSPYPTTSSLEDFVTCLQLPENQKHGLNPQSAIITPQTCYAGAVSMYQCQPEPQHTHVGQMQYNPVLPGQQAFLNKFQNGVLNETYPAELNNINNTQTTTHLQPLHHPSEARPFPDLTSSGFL

Take `Oc1cc(Cl)cc(Cl)c1Cl`: the Potency entry in assay [1], in [2], in assay [3], in assay [4], in assay [6] and in assay [7] was “inactive” in each case. Further, the Potency entry in assay [8], in assay [9], in [10], in [11], in assay [12] and in [13] was “inactive” in each case. The Potency in assay [5] is 62.6 µM (active).
In the case of `Cc1cc(C(C#N)c2ccc(Cl)cc2)c(Cl)cc1NC(=O)c1cc(I)cc(I)c1O` (centres undefined), the Potency result in assay [1] and in assay [2] was “inactive” each time. In addition, the Potency is 3.76 µM (active) in assay [4], 33.5 µM (active) in assay [6], 29.8 µM (active) in assay [14] and 29.8 µM (active) in assay [11].
As to `Clc1nnc(Cl)c2ccccc12`, the Potency entry in assay [1], in assay [2], in [3], in assay [4], in [6] and in assay [9] was “inactive” each time. Also, the Potency result in assay [15], in assay [16], in assay [10], in assay [11], in assay [12] and in [13] was “inactive” in each case.
Take `O=C(/C=C/c1ccc(O)c(O)c1)O[C@@H](C(=O)O)[C@@H](OC(=O)/C=C/c1ccc(O)c(O)c1)C(=O)O`: the Potency entry in [1], in assay [2], in assay [3], in [17], in assay [6] and in assay [7] was “inactive” in each case. Moreover, the Potency entry in [8], in assay [14], in assay [16], in assay [18], in assay [10] and in [19] was “inactive” throughout. Also, the Potency entry in assay [11] and in assay [13] was “inactive” in each case.
In the case of `COc1cc(/C=C/c2ccccc2)oc(=O)c1`, the Potency result in assay [1], in [2], in [17], in assay [4], in assay [6] and in assay [7] was “inactive” in each case. In addition, the Potency entry in [8], in [15], in assay [16], in assay [10], in [11] and in assay [13] was “inactive” each time.
Turning to `Cc1cc(=O)oc2cc(O)cc(O)c12`, the Potency in [20] is 15.4 µM (active). Also, the Potency result in assay [2], in [4], in [6], in [7], in assay [14] and in assay [15] was “inactive” each time. In addition, the Potency result in [18], in [10] and in assay [11] was “inactive” in each case.
`C=CCCC(=O)/C=C/C1C(C)=CCCC1(C)C` (centres undefined): the Potency result in assay [20], in assay [2], in assay [3], in [17], in assay [4] and in [5] was “inactive” each time. Further, the Potency entry in assay [6], in [7], in assay [14], in [9], in [15] and in assay [10] was “inactive” each time. The Potency result in assay [11], in [12] and in [13] was “inactive” each time.
With `Nc1cc(Cl)c(O)c(Cl)c1`, the Potency result in assay [1], in assay [2], in assay [6], in [7], in assay [15] and in assay [10] was “inactive” each time. The Potency result in assay [11] was “inactive”. Further, in assay [20], the Potency was 61.1 µM (active).
As for `c1ccsc1`, the Potency entry in assay [20], in assay [2], in assay [3], in assay [17], in [4] and in [6] was “inactive” in each case. Also, the Potency entry in assay [7], in [14], in assay [9], in [16], in [10] and in assay [11] was “inactive” in each case. For the same compound, the Potency result in assay [12] and in assay [13] was “inactive” in each case.

These data come from PubChem BioAssay (Tox21).
